Compound activity from PubChem BioAssay.
This is one part of a sample in which hits are shown more often than they occur.
Dicer processing: inhibitors of human Dicer processing of pre-microRNA; cat-ELCCA pre-miR-21 Dicer processing, chemiluminescence; active compounds read high; z-score at 25 µM; 47,000 compounds, 6% hits; AID 1347074; in the data active means z-score above about 3, passing the limit was not always enough;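 further: higher signal means more uncleaved substrate so more Dicer inhibition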
Of the large screens only hits and unclear results are named; the others gave an inactive call; ! = not confirmed by another sample.

COc1ccc(OC)c(C2Nc3ccccc3NC3=C2C(=O)CC(c2ccc(OC)c(OC)c2)C3)c1 (stereo not drawn)	none
Clc1ccc(/C=C2\CCCC3=C2Nc2ncnn2C3c2ccc(Cl)cc2)cc1 (stereo not drawn)	none
CCOC(=O)c1sc2ncccc2c1NC(=O)C(Cl)Cl	none
CC(C)CC(C(=O)O)N1C(=O)C2CC=C(Cl)CC2C1=O (stereo not drawn)	none
CS(=O)(=NS(=O)(=O)c1ccccc1C(F)(F)F)c1ccc(Cl)cc1 (stereo not drawn)	none
CCCNC(=O)NCCN1CCNC1=O	none
c1ccc(CN2CCC(N3CCC(N4CCc5ccccc5C4)CC3)CC2)cc1	none
CCCc1c(NC(=O)Nc2ccc(F)cc2)cnn1-c1ccccc1	none
COC(=O)c1cc(NS(=O)(=O)c2ccc(Br)cc2)cc(C(=O)OC)c1	Dicer processing 3.9
O=C(NC(=O)c1ccccc1)Oc1ccc(Cl)cc1	none
COc1cc2cc(C(=O)O)c(=O)oc2cc1OC	none
O=C(O)c1ccccc1C(=O)c1ccc(F)cc1	Dicer processing 3.1
CC(C)N(CCC#N)C(=O)Nc1ccc2c(c1)CCO2	none
Cc1cc(-n2cnc(-c3cnoc3C)n2)no1	none
Cc1cccc(C(=O)Oc2ccc3oc(=O)sc3c2)c1	Dicer processing 5.5
O=c1nc(/C=C/c2ccc(-c3cccc(F)c3)o2)cc(C(F)(F)F)[nH]1	Dicer processing 3.1
COc1ccc(C2Oc3ccccc3C3CC(c4ccccc4O)=NN32)c(OC)c1 (stereo not drawn)	none
CC(Sc1nccn1-c1cccc(Cl)c1Cl)C(=O)Nc1c(F)cccc1F (stereo not drawn)	none
CC12CS(=O)(=O)CC1SC(=S)N2c1cccc(O)c1 (stereo not drawn)	none
Cc1cc(F)ccc1S(=O)(=O)N(C(=O)c1cccnc1)c1ccc2oc(=O)sc2c1	Dicer processing 4.8
COc1cc(OC)cc(-c2nc3n(n2)C(c2ccccc2)C2=C(CC(C)(C)CC2=O)N3)c1 (stereo not drawn)	none
S=c1[nH]nc(Cc2ccccc2)n1-c1ccccc1	none
CCn1nc(C)c(Br)c1-c1nc(-c2ccccn2)no1	none
CC(C)c1ccc(C2C(C(=O)c3cccs3)=C(O)C(=O)N2CCN(C)C)cc1 (stereo not drawn)	Dicer processing 4.7
Cc1occc1-c1nnc(SCC(=O)O)o1	Dicer processing 3.4
N#CC(C(=O)c1cccs1)=C1SCCS1	Dicer processing 3.8
CCOC(=O)c1c(C)nc2ccc(Cl)cc2c1-c1ccccc1	none
S=C(N/N=C/c1cccs1)N/N=C/c1cccs1	none
c1ccc(-c2cc3nccc(-c4ccccc4)n3n2)cc1	none
CNC(=O)NC(=O)Cn1nc2n(c1=O)-c1ccccc1SC2	none
COC(=O)C1C2C=CC3(CN(c4ccccc4C)C(=O)C13)O2 (stereo not drawn)	none
C(=C\c1nc2ccccc2o1)/c1ccccc1	none
O=C(Nc1ccc2oc(-c3ccc(F)cc3)nc2c1)c1ccc([N+](=O)[O-])o1	Dicer processing 3
COC(=O)[C@@H](NC(=O)c1cc(C)on1)C(C)C	none
Cc1nc2ccc(Cc3ccc4nc(C)[nH]c4c3)cc2[nH]1	Dicer processing 5
O=C1C(=O)N(CNc2ccc(F)cc2F)c2ccccc21	none
COC(=O)c1cnc(SCc2c(Cl)cccc2Cl)n1C	none
COc1ccc(C2C(C(=O)c3ccco3)=C(O)C(=O)N2CCCN(C)C)cc1OC (stereo not drawn)	none
C=CCn1c(SCC(C)=O)nnc1-c1ccc2ncccc2c1	none
O=c1oc(-c2ccc(Cl)cc2)nc2sc3c(c12)CCC3	none
CNc1ccc(Cl)cc1C(=O)NC1CC(C)CC(C)(C)C1 (stereo not drawn)	none
C=CCOC(=O)c1sc(N2C(=O)c3oc4ccc(F)cc4c(=O)c3C2c2ccc(C)cc2)nc1C (stereo not drawn)	none
CN(C)C(=O)N1CCN(S(=O)(=O)c2ccc(Cl)cc2)CC1	none
COc1ccc(C2Oc3ccccc3C3CC(c4cc(OC)ccc4O)=NN32)c(OC)c1 (stereo not drawn)	none
CC(c1ccccc1)n1c(SCC(=O)N2CCOCC2)n[nH]c1=O (stereo not drawn)	Dicer processing 13
CC(=O)Nc1nc2ccc(NC(=O)c3c([N+](=O)[O-])cnn3C)cc2s1	none
Cc1ccn2c(-c3csc(Nc4ccc(N(C)C)cc4)n3)c(C)nc2c1	Dicer processing 5.49
COc1cc2c(C(=O)O)c(C)n(-c3ccccc3)c2cc1Br	Dicer processing 3.1
CCOC(=O)c1c(NC(=S)N2CCN(C)CC2)sc(C)c1C	none
COC(=O)Cc1csc2ccc(C)cc12	none
Cc1cccn2cc(-c3cccc(S(=O)(=O)N4CCCC4)c3)nc12	none
Cc1c(N=Cc2ccc(-c3cccc([N+](=O)[O-])c3)o2)c(=O)n(-c2ccccc2)n1C	none
CCCCN1CC(C(=O)OCC)=C(O)C1=O	none
S=C(Nc1ccc(Cl)cc1)SCc1c(Cl)cccc1Cl	none
Cc1ccc(NC(=S)/N=C/N(C)C)c(C)c1	none
CCC(C)OC(=O)COc1ccc2c(=O)c(Oc3cccc(C)c3)coc2c1 (stereo not drawn)	none
COCCCN1C(=O)C(=O)/C(=C(\O)c2ccc3c(c2)CC(C)O3)C12C(=O)N(C)c1ccccc12 (stereo not drawn)	none
